The values below come from PubChem BioAssay AID652054 (National Center for Advancing Translational Sciences (NCATS), 2013).

Out of some 360,000 compounds screened, about 9,100 (2.5%) were called active. Inconclusive results (about 4%) are left out. Rule as the data show it: active = max response below about -50%; inconclusive = no clear call, values can overlap the other calls; inactive = above that. The entries come from a sample that favours actives as a whole.
% is scaled to controls: 0 for no effect and ±100 for the full control effect.

The target in this assay is D(3) dopamine receptor (Homo sapiens) (UniProt P35462). The assay is described as follows: qHTS of D3 Dopamine Receptor Antagonist: qHTS. As to conditions: D3R cells, DiscoveRx beta-arrestin luminescence, antagonist mode; hits give low values. The procedure, abridged: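 Cells plated overnight at 1500 cells/well, then exposed to library compounds with dopamine controls for 90 minutes at 37 degrees C. DiscoveRx reagent added for 30–60 minutes at room temperature; luminescence read, quantitative HTS format.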
Chain of D(3) dopamine receptor (Homo sapiens) (P35462 whole entry, looked up): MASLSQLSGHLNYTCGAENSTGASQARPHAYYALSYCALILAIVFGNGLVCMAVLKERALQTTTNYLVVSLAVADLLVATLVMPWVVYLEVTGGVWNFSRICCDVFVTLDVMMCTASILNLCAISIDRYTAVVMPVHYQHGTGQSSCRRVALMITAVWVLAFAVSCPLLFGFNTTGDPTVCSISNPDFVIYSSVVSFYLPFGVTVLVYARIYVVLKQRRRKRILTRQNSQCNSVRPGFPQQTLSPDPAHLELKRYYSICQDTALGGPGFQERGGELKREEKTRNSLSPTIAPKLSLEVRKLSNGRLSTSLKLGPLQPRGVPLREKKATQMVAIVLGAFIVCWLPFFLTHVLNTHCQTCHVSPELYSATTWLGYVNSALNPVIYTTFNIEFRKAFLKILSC
On the technique in general: Quantitative high-throughput screening tests each substance at several concentrations.
Regarding `O=C(c1ccc(N2CCCC2=O)cc1)N1CCN(c2ccc(C(F)(F)F)cc2[N+](=O)[O-])CC1`, the max response, negative = inhibition was 29.2% (inactive). As for `O=C(NCc1nnc(SCC(=O)N2CCC(Cc3ccccc3)CC2)o1)c1ccco1`, the figure is -56.2% (active); as for `Cc1ccc(C(=O)Nc2c(-c3ccccc3)[nH][nH]c2=O)cc1`, -20.8% (inactive). As for `O=C(CCl)Nc1cccc(CP(=O)(c2ccccc2)c2ccccc2)c1`, the max response, negative = inhibition is -12.5% (inactive). As for `Cc1cc2[nH]ncc2cc1NC(=S)NC(=O)c1ccccc1`, the figure is -53.9% (active). As for `COc1ccc(C(=O)NCCNc2ccc([N+](=O)[O-])cn2)cc1`, the figure is -27.5% (inactive); as for `CC(C)CN1CCC1(C)C(=O)Nc1ccc(OC(F)F)cc1` (centres undefined), 12.7% (inactive). Then `O=C(N/N=C/c1cc(Br)c(O)c([N+](=O)[O-])c1)C(O)(c1ccccc1)c1ccccc1`, with -10.9% (inactive); and `COc1cc(C)c(S(=O)(=O)N2CCOCC2)c(C)c1C`, with 0.216% (inactive); and `COc1ccc(CS(=O)/C(Cl)=C(/Cl)C(=O)Nc2ccc(OC)nc2)cc1` (centres undefined), with -91.9% (active). For `Cc1ccc(N2C(=O)CC(NCc3ccc4c(c3)OCO4)C2=O)cc1Cl` (centres undefined), the max response, negative = inhibition was -53.6% (active).

On to `CC(C)C[C@@H]1Cc2[nH][nH]c(=O)c2[C@H](CCc2ccccc2)O1`, for which the max response, negative = inhibition is -13% (inactive). As for `C=C1C(=O)OC2C1CCC(C)=CCCC1(C)OC21` (centres undefined), the figure is -90% (active); as for `CCOC(=O)c1sc(NC(=O)c2cc(S(=O)(=O)N3CCOCC3)ccc2C)nc1C`, -55.1% (active); as for `Oc1ccccc1/C=N/n1c(-c2cccs2)n[nH]c1=S`, -79.6% (active). As for `Cc1ccc(C(NC(=O)C2CCN(CCOc3ccc(Cl)cc3Cl)CC2)c2ccccn2)cc1` (centres undefined), the figure is -3.28% (inactive).

Turning to `OC[C@@H]1CN(Cc2cccs2)C[C@H](n2cnc3c(Nc4ccccc4)ncnc32)O1`, the max response, negative = inhibition was -4.85% (inactive). For `CCOC(=O)N1CCC(Nc2c(NCCN3CCN(c4cccc(Cl)c4)CC3)c(=O)c2=O)CC1`, the max response, negative = inhibition is 0.472% (inactive).

For the molecule `CCOC(=O)CNC(=O)CSc1nnc(-c2cccc(OC)c2)n1CC`, the max response, negative = inhibition is 0% (inactive).

With `COc1cccc(CC2(CO)CCCN(Cc3nc(-c4cccs4)oc3C)C2)c1` (centres undefined), the max response, negative = inhibition was -116% (active). As for `Cc1ccc(/C=N\n2c(-c3ccccc3)n[nH]c2=S)s1`, the figure is -72.1% (active); as for `Cc1ccc(Sc2cc(C(=O)c3ccccc3C(=O)O)ccc2[N+](=O)[O-])cc1`, -21.4% (inactive).

As to `Cn1c(=O)[nH]c(=O)c2c1nc(N1CCN(C(c3ccccc3)c3ccccc3)CC1)n2CCO`, the max response, negative = inhibition is 6.48% (inactive). Then `COc1ccccc1CNC(=O)CCCNS(=O)(=O)c1cccc2nsnc12`, with -0.0929% (inactive); and `COc1ccc(OC)c(NC(=O)C2(C)CCN2C(=O)Cc2ccccc2)c1` (centres undefined), with 19.2% (inactive). Regarding `Nc1ncnc2c1ncn2[C@@H]1O[C@H](C(=O)NS(=O)(=O)c2c(Cl)nc3sccn23)[C@@H](O)[C@H]1O`, the max response, negative = inhibition is 24.3% (inactive). As for `COc1ccc2[nH]c3c(c2c1)CCN1C(=O)C(CC(=O)NCCCN(C)C)C[C@H](C(=O)N2CCOCC2)[C@@]31CCC1CCCC1` (some centres undefined), the figure is 37% (inactive); as for `CCC(=O)c1ccc(OCC(=O)N(CC)CC2COc3ccccc3O2)cc1` (centres undefined), 10.7% (inactive).

Regarding `COc1ccc(CNC(=O)c2c(C)cc(=O)oc2C)cc1OC`, the max response, negative = inhibition is 2.8% (inactive). As for `COc1cccc(CNC(=O)CCC2CCCN(Cc3ccc(OC(F)F)cc3)C2)c1` (centres undefined), the figure is -23.3% (inactive). Regarding `CCOC1=C2[C@H]([C@H]3C(=O)N(c4ccccc4)C(=O)[C@H]3C1)[C@@H](c1ccccc1)N(S(=O)(=O)c1ccc(C)cc1)[C@H]2c1ccccc1`, the max response, negative = inhibition is 0.0406% (inactive). As for `Cc1ccc(Cl)c(OCC(=O)N2CCc3ccccc3C2)c1`, the figure is 1.13% (inactive).

Take `CCCN1CC=C2C(C#N)=C(N)C(C#N)(C#N)C(c3cc(OC)ccc3OC)C2C1` (centres undefined): the max response, negative = inhibition is -67.2% (active).

Consider `Cc1ccc(-c2nc(CS(=O)CC(=O)NC3CCCC3)c(C)o2)cc1` (centres undefined), for which the max response, negative = inhibition was 12.9% (inactive). As for `CC1=C(C(=O)N2CCOCC2)CC(CC(=O)NCCN2CCOCC2)C(=O)N1CCC1=CCCCC1` (centres undefined), the figure is 35.9% (inactive). As to `Cn1c(=O)n(C)c2cc(S(=O)(=O)N3CCCc4ccccc43)ccc21`, the max response, negative = inhibition was 5.19% (inactive). Turning to `O=S1(=O)CC(N2CCN(Cc3ccccc3F)CC2)CN1Cc1cn(Cc2ccccc2)nn1` (centres undefined), the max response, negative = inhibition is 0% (inactive). As to `Clc1cccc(Cc2c(-c3cccc(Cl)c3)nc3ccc(Cl)cn23)c1`, the max response, negative = inhibition is 33.1% (inactive). Then `Nc1ccc2[nH]c(=S)sc2c1`, with -18.8% (inactive). On to `CC(=O)Nc1ccc(NC(=O)COc2ccccc2C(=O)Nc2cccc(Cl)c2Cl)cc1`, for which the max response, negative = inhibition is -0.418% (inactive). As for `CC1CN(CCCOc2ccccc2-c2ccccc2)CC(C)O1` (centres undefined), the figure is -29.6% (inactive); as for `COc1ccc(NCCc2ccccn2)cc1`, 1.2% (inactive); as for `CCN(CC)CCN(C(=O)c1ccc2c(c1)CCCC2)c1nc2c(OC)cccc2s1`, -103% (active). Consider `O=C(COc1ccc(S(=O)(=O)N2CCCC2)cc1[N+](=O)[O-])N1CCCCC1`, for which the max response, negative = inhibition is -6.05% (inactive).

As for `COc1ccc(C(O)c2nc(-c3ccc4c(c3)OCO4)cs2)cc1` (centres undefined), the max response, negative = inhibition was 4.32% (inactive). `O=C(NCc1ccccc1)C1c2ccccc2OCC(=O)N1C1CC1` (centres undefined): the max response, negative = inhibition was 3.07% (inactive). With `CC1CCCN(CC(=O)Nc2cc(Cl)ccc2Oc2ccccc2)C1` (centres undefined), the max response, negative = inhibition was 0.948% (inactive). Then `CCC(C)CN1C(=O)CSCC1(C)C(=O)NCc1ccccc1` (centres undefined), with 6.99% (inactive).

For the molecule `CCCCCCNS(=O)(=O)c1ccccc1Br`, the max response, negative = inhibition was 0% (inactive).

For `O=C(Nc1cc(S(=O)(=O)N2CCOCC2)ccc1Cl)c1cc(=O)c2ccccc2o1`, the max response, negative = inhibition is 17% (inactive).

Turning to `Clc1ccccc1-c1cc(COc2ccc3ccccc3c2)no1`, the max response, negative = inhibition was -0.665% (inactive). As for `COc1ccc(NC(=O)C2(C)Cc3c(-c4cccc(NC(C)=O)c4)ccnc3O2)cc1OC` (centres undefined), the figure is 17.2% (inactive); as for `C[C@H](O)[C@@H]1C(=O)N2CCc3c([nH]c4ccccc34)[C@@H]2C[C@@H]1N(C)C(=O)Nc1ccc(F)cc1`, -19.9% (inactive); as for `COc1ccc(C(CC(=O)N2CCN(c3ccccc3)CC2)c2c(O)cc(OC)cc2OC)cc1` (centres undefined), 8.17% (inactive).
